According to PubChem BioAssay (EPA / NIEHS):
Active and inactive are the calls of the source. How the source made its calls: active means hit-call score of the fitted dose curve at least 0.9, where 1 is the maximum; inactive means score below 0.9.

Legend:
Conditions in all cases: mRNA level, 48 h; actives raise or lower the signal
[1] = read-out: ATP-citrate lyase (ACLY), ACLY (gene 47); assay: LTEA_HepaRG_ACLY: Life Technologies and Expression Analysis (LTEA) Assay for ATP-citrate lyase (ACLY) using HepaRG (AID 2283466)
Outline: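 ACLY expression changes in human HepaRG liver cells are quantified by qRT-PCR after 48 h exposure to test chemicals (maximum 100 uM, half-log steps). Values are fitted in both directions relative to 0.5% DMSO vehicle.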

[2] = read-out: Peroxisomal acyl-coenzyme A oxidase 1 (ACOX1) gene, ACOX1 (gene 51); assay: LTEA_HepaRG_ACOX1: Life Technologies and Expression Analysis (LTEA) Assay for Peroxisomal acyl-coenzyme A oxidase 1 (ACOX1) gene using HepaRG (AID 2283467)
Outline: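 Human HepaRG hepatic cultures, 48 h treatment with test chemicals up to 100 uM. ACOX1 expression read by qRT-PCR relative to 0.5% DMSO vehicle.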

[3] = read-out: Alkaline Phosphatase, Placental (ALPP) gene, ALPP (gene 250); assay: LTEA_HepaRG_ALPP: Life Technologies and Expression Analysis (LTEA) Assay for Alkaline Phosphatase, Placental (ALPP) gene using HepaRG (AID 2283468);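 on AC50: differentiated human HepaRG liver cells in serum-free induction medium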
Outline: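 ALPP transcript level, measured by qRT-PCR and normalized to three housekeeping genes (ACTB, GAPDH, POLR2A), after 48 h dosing of differentiated HepaRG in serum-free induction medium. Top concentration 100 uM with half-log dilutions (8 points, 0.5% DMSO, duplicates); bidirectional fitting relative to DMSO.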

[4] = read-out: Bcl-2 (BAD) gene, BAD (gene 572); assay: LTEA_HepaRG_BAD: Life Technologies and Expression Analysis (LTEA) Assay for Bcl-2 (BAD) gene using HepaRG (AID 2283469)
Outline: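 Activity values reflect up- or down-regulation of BAD mRNA in human HepaRG hepatic cells treated 48 h in serum-free medium, with eight-point half-log dosing capped at 100 uM and 0.5% DMSO vehicle.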

[5] = read-out: adenosine kinase (ADK) gene, ADK (gene 132); assay: LTEA_HepaRG_ADK: Life Technologies and Expression Analysis (LTEA) Assay for adenosine kinase (ADK) gene using HepaRG (AID 2283471)
Outline: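 ADK expression quantified by qRT-PCR, normalised to three housekeeping genes, after 48 h exposure of HepaRG cells to eight concentrations (top 100 uM, half-log steps, duplicate, 0.5% DMSO). Up- or down-regulation fitted relative to vehicle.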

[6] = read-out: Alpha-fetoprotein (AFP) gene, AFP (gene 174); assay: LTEA_HepaRG_AFP: Life Technologies and Expression Analysis (LTEA) Assay for Alpha-fetoprotein (AFP) gene using HepaRG (AID 2283472)
Outline: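 qRT-PCR (Fluidigm TaqMan) readout of AFP transcript, normalized to three housekeeping genes, fitted bidirectionally against 0.5% DMSO baseline. HepaRG cells received chemicals for 48 h in serum-free induction medium, top concentration 100 uM, half-log steps.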

BCL2L11 (gene 10018) = assay: LTEA_HepaRG_BCL2L11: Life Technologies and Expression Analysis (LTEA) Assay for Bcl-2 (BCL2L11) gene using HepaRG (AID 2283473)
Outline: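 BCL2L11 transcript levels are measured by Fluidigm qRT-PCR, normalized to three housekeeping genes. HepaRG cultures were plated 48 h, then treated 48 h with test chemical (top 100 uM, half-log, 0.5% DMSO vehicle); curves were fitted bidirectionally against DMSO.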

[7] = read-out: Apolipoprotein A-V (APOA5) gene, APOA5 (gene 116519); assay: LTEA_HepaRG_APOA5: Life Technologies and Expression Analysis (LTEA) Assay for Apolipoprotein A-V (APOA5) gene using HepaRG (AID 2283474)
Outline: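 APOA5 transcript levels were quantified by qRT-PCR, normalized to three housekeeping genes, after 48 h chemical treatment of HepaRG cells (8 points, 100 uM maximum, half-log steps, 0.5% DMSO). Curves fitted in both directions against vehicle.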

[8] = read-out: Apoptosis regulator Bcl-2 (Homo sapiens) (UniProt P10415); assay: LTEA_HepaRG_BCL2: Life Technologies and Expression Analysis (LTEA) Assay for Bcl-2 gene using HepaRG (AID 2283475);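 further: BCL2 transcript by TaqMan qRT-PCR normalised to ACTB GAPDH and POLR2A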
Outline: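 qRT-PCR read-out (Fluidigm TaqMan) of BCL2 transcript, normalised to three housekeeping genes, after 48 h chemical exposure of HepaRG cells; 8-point half-log series, top 100 uM, 0.5% DMSO vehicle. Gain or loss of signal fitted relative to DMSO baseline.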

Caspase-3 (Homo sapiens) = Caspase-3 (Homo sapiens) (UniProt P42574); assay: LTEA_HepaRG_CASP3: Life Technologies and Expression Analysis (LTEA) Assay for cysteine-aspartic acid protease (CASP3) using HepaRG (AID 2283477)
Sequence of Caspase-3 (Homo sapiens) (P42574 whole entry, looked up): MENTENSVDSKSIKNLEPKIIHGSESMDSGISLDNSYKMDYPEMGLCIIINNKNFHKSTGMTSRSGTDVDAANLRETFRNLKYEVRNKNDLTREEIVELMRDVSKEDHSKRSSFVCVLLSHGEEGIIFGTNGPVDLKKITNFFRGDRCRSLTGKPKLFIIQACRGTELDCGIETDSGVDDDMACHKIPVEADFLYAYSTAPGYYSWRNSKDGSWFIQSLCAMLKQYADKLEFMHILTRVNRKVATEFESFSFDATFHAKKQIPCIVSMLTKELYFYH
Outline: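 Expression of CASP3 was quantified by TaqMan qRT-PCR against three housekeeping genes (ACTB, GAPDH, POLR2A), bidirectionally versus 0.5% DMSO. HepaRG cultures received compounds in duplicate, top 100 uM with half-log steps, for 48 h in serum-free induction medium.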

[9] = read-out: Cytochrome P450 (CYP24A1), CYP24A1 (gene 1591); assay: LTEA_HepaRG_CYP24A1: Life Technologies and Expression Analysis (LTEA) Assay for Cytochrome P450 (CYP24A1) using HepaRG (AID 2283478)
Outline: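 mRNA of CYP24A1 quantified by TaqMan qRT-PCR (ACTB/GAPDH/POLR2A normalization) after 48 h chemical exposure of HepaRG cells, top concentration 100 uM, half-log steps, 0.5% DMSO vehicle, duplicates. Curves fitted bidirectionally against DMSO baseline.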

[10] = read-out: cysteine-aspartic acid protease (CASP8), CASP8 (gene 841); assay: LTEA_HepaRG_CASP8: Life Technologies and Expression Analysis (LTEA) Assay for cysteine-aspartic acid protease (CASP8) using HepaRG (AID 2283480)
Outline: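 Concentration-response in duplicate up to 100 uM (half-log steps, 0.5% DMSO) on differentiated HepaRG cultures for 48 h. Expression change of CASP8 mRNA is determined by TaqMan qRT-PCR with housekeeping-gene normalization.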

[11] = read-out: Cytochrome P450 2C19 (Homo sapiens) (UniProt P33261); assay: LTEA_HepaRG_CYP2C19: Life Technologies and Expression Analysis (LTEA) Assay for CYP2C19 using HepaRG (AID 2283482)
Outline: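 CYP2C19 transcript levels by qRT-PCR, normalized to three housekeeping genes, in HepaRG cells after 48 h chemical exposure. Eight-point half-log series topping at 100 uM, 0.5% DMSO vehicle. Increases and decreases both fitted against DMSO.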

CYP2C8 (gene 1558) = assay: LTEA_HepaRG_CYP2C8: Life Technologies and Expression Analysis (LTEA) Assay for CYP2C8 using HepaRG (AID 2283483)
Outline: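 This is a transcriptional endpoint in HepaRG cultures: 48 h exposure, highest concentration 100 uM. CYP2C8 mRNA is quantified by TaqMan qRT-PCR.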

CYP2C9 (gene 1559) = assay: LTEA_HepaRG_CYP2C9: Life Technologies and Expression Analysis (LTEA) Assay for CYP2C9 using HepaRG (AID 2283484)
Outline: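 Eight-point concentration-response (highest 100 uM, half-log dilutions) in HepaRG cells for 48 h; CYP2C9 expression by qRT-PCR normalized to ACTB, GAPDH, POLR2A. Bidirectional fit, DMSO baseline.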

CYP2E1 (gene 1571) = assay: LTEA_HepaRG_CYP2E1: Life Technologies and Expression Analysis (LTEA) Assay for CYP2E1 using HepaRG (AID 2283485)
Outline: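 CYP2E1 transcript was measured by TaqMan qRT-PCR in human HepaRG cultures after 48 h chemical exposure (top 100 uM, half-log steps, 0.5% DMSO vehicle). Housekeeping-gene normalization; gain or loss fitted relative to DMSO baseline.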

[12] = read-out: Bcl-2 (BID) gene, BID (gene 637); assay: LTEA_HepaRG_BID: Life Technologies and Expression Analysis (LTEA) Assay for Bcl-2 (BID) gene using HepaRG (AID 2283476)
Outline: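 HepaRG, 48 h exposure, 8-pt half-log series, top 100 uM, 0.5% DMSO vehicle, duplicates. Readout: BID mRNA by TaqMan qRT-PCR; housekeeping-normalized; bidirectional curve fit vs DMSO baseline.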

[13] = read-out: Cytochrome P450 (CYP1A2), CYP1A2 (gene 1544); assay: LTEA_HepaRG_CYP1A2: Life Technologies and Expression Analysis (LTEA) Assay for Cytochrome P450 (CYP1A2) using HepaRG (AID 2283479)
Outline: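 CYP1A2 transcript measured by TaqMan qRT-PCR against three housekeeping genes after 48-hour chemical exposure of HepaRG cells. Eight-point half-log series topping at 100 uM in 0.5% DMSO, duplicates; gain or loss fitted relative to vehicle.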

[14] = read-out: Cytochrome P450 (CYP2B6), CYP2B6 (gene 1555); assay: LTEA_HepaRG_CYP2B6: Life Technologies and Expression Analysis (LTEA) Assay for Cytochrome P450 (CYP2B6) using HepaRG (AID 2283481)
Outline: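 CYP2B6 transcript level quantified by qRT-PCR against three housekeeping genes, fitted bidirectionally relative to DMSO. HepaRG cultures received chemicals for 48 h, 8-point half-log series from 100 uM in 0.5% DMSO, duplicate wells, serum-free induction medium.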

Measured: AC50

Sequence of Cytochrome P450 2C19 (Homo sapiens) (P33261 whole entry, looked up): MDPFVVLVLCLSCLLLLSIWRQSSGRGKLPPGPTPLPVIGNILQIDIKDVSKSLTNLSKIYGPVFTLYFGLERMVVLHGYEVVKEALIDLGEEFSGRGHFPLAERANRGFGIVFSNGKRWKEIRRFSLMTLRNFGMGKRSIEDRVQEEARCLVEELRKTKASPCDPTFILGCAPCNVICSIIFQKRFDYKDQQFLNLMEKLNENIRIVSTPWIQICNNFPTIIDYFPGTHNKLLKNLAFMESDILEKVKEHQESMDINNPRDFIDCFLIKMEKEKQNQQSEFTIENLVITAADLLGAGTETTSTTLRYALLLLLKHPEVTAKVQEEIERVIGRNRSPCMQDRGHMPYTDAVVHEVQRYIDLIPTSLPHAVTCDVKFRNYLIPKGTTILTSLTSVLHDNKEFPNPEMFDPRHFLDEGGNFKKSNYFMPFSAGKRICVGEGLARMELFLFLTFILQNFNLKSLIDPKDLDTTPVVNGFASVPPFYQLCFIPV
Sequence of Apoptosis regulator Bcl-2 (Homo sapiens) (P10415 whole entry, looked up): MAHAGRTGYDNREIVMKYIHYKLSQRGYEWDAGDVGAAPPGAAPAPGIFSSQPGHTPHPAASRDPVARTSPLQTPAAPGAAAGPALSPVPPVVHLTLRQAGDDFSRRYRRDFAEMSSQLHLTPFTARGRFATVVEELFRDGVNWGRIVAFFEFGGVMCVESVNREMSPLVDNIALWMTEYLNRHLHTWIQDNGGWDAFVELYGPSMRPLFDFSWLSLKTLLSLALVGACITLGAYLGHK

CCOC(=O)C(C)OC(=O)c1cc(Oc2ccc(C(F)(F)F)cc2Cl)ccc1[N+](=O)[O-] (centres undefined)
active: [1] 50 µM | [2] 2.11 µM | [6] 50 µM | [11] 12.9 µM | CYP2C8 (gene 1558) 12.8 µM | CYP2E1 (gene 1571) 36.6 µM
not listed: [12] | [13] | [14]
inactive: all other assays above

CCOP(=S)(OCC)Oc1nc(Cl)n(C(C)C)n1
active: [1] 33.5 µM | [2] 9.48 µM | [6] 21.2 µM | [7] 21.4 µM | [11] 12.7 µM | CYP2E1 (gene 1571) 26.5 µM
not listed: BCL2L11 (gene 10018) | [12] | [13] | [14]
inactive: all other assays above

CCC(C)n1c(=O)[nH]c(C)c(Br)c1=O (centres undefined)
active: [2] 21.6 µM | [6] 35.5 µM | BCL2L11 (gene 10018) 20.7 µM | CYP2C8 (gene 1558) 50 µM | CYP2E1 (gene 1571) 20.6 µM
not listed: [9] | [13] | [14]
inactive: all other assays above

Nc1c(Cl)c(Cl)nc(C(=O)O)c1Cl
active: [13] 50 µM
not listed: BCL2L11 (gene 10018) | [9] | [14]
inactive: all other assays above

O=C(Nc1ccccc1-c1ccc(Cl)cc1)c1cccnc1Cl
active: [6] 52.5 µM | [14] 1.62 µM | CYP2E1 (gene 1571) 52.5 µM
not listed: BCL2L11 (gene 10018) | [9] | [13]
inactive: all other assays above

CC(C)N1C(=O)N(c2ccccc2)CSC1=NC(C)(C)C
active: [1] 84.3 µM | [3] 78.3 µM | [6] 64.4 µM | [7] 81.8 µM | [8] 78.7 µM | [13] 50 µM | [11] 11.4 µM | CYP2C8 (gene 1558) 84.2 µM | CYP2C9 (gene 1559) 83.3 µM | CYP2E1 (gene 1571) 63.5 µM
inactive: [2] | [4] | [5] | Caspase-3 (Homo sapiens) | [10]

COc1cc(Cl)c(OC)cc1Cl
active: [13] 50 µM | [14] 1.23 µM
not listed: [9] | [11] | [12]
inactive: all other assays above

CCN(CC)C(=O)C(C)Oc1cccc2ccccc12 (centres undefined)
active: [2] 69.8 µM | [3] 84.3 µM | [6] 73.6 µM | [7] 79.3 µM | [13] 26.4 µM | [11] 12.6 µM | CYP2E1 (gene 1571) 73.5 µM
not listed: BCL2L11 (gene 10018) | [9] | [12] | [14]
inactive: all other assays above

Cc1ccc(N=CN(C)C=Nc2ccc(C)cc2C)c(C)c1
active: [13] 51.6 µM
not listed: BCL2L11 (gene 10018) | [12] | [14]
inactive: all other assays above

CCCN(CC)CC1COC2(CCC(C(C)(C)C)CC2)O1 (centres undefined)
not listed: [9] | [12] | [14]
inactive: all other assays above

Nc1c(Cl)c(F)nc(OCC(=O)O)c1Cl
not listed: [12]
inactive: all other assays above

CC(C)Nc1nc(Cl)nc(NC(C)C)n1
active: [6] 24.8 µM | [11] 4.74 µM | CYP2E1 (gene 1571) 37.8 µM
not listed: BCL2L11 (gene 10018) | [9] | [12] | [13] | [14]
inactive: all other assays above
